The record followed here is PubChem BioAssay (NCATS).

“And” between values parts separate entries of the source, which are not always exact repeats. Equal entries are not always repeated. Results filed as inconclusive are left out. A call without a number means that no potency is given here. Values without a mark were called inactive. The source made the active and inactive calls. Calls come from the whole dose curve; as a rule, active = well fitted curve in the direction sought with a large enough effect; inconclusive = small, poorly fitted or top-dose-only effect, or another doubt; inactive = no such curve, though single readings can be large; an effect the other way counts as inactive or inconclusive.

One experiment concerns Zika virus NS2B-NS3 protease. Nature of the experiment: Primary screen GU AMC qHTS for Zika virus inhibitors (AID 1347154). Note: nearly all actives have a fitted effect of over 70% in size. Note: potency is the fitted concentration of half-maximal effect. The note with it: Zika NS2B-NS3 unlinked protease, AMC fluorogenic substrate; series mostly up to 54.1 µM; activity change, negative = inhibition: at the top concentration. Put shortly: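 Unlinked Zika NS2B hydrophilic domain–NS3 protease complex at 25 nM in 10 mM Tris-HCl pH 8.0, 0.01% Tween 20, with an AMC peptide substrate. Fluorescence change (340/450 nm) over 15 min at room temperature, normalized to controls, fitted to 4-parameter Hill.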
(Quantitative high-throughput screening tests each substance at several concentrations.)
As for `C[C@@H](NCCCc1cccc(C(F)(F)F)c1)c1cccc2ccccc12`, the Potency entry is “inactive”.

Turning to `CCCCc1oc2ccc(NS(C)(=O)=O)cc2c1C(=O)c1ccc(OCCCN(CCCC)CCCC)cc1`, the “activity change, negative = inhibition” value was -3.37%.

`N[C@@H](C(=O)N[C@@H]1C(=O)N2C(C(=O)O)=C(Cl)CS[C@H]12)c1ccccc1`: the Potency result was “inactive”.

Consider `CCn1cc(C(=O)O)c(=O)c2cc(F)c(N3CCNCC3)nc21`, for which the Potency result is “inactive”.

As for `CC1(C)[C@H](C(=O)O)N2C(=O)C[C@H]2S1(=O)=O`, the Potency result was “inactive”.

With `Cc1onc(-c2ccccc2Cl)c1C(=O)N[C@@H]1C(=O)N2[C@@H]1SC(C)(C)[C@@H]2C(=O)O`, the Potency entry was “inactive”.

Take `Cc1nnc(C(=O)NC(C)(C)c2nc(C(=O)NCc3ccc(F)cc3)c(O)c(=O)n2C)o1`: the Potency result is “inactive”.

As for `O=C(O)c1cccnc1`, the Potency entry was “inactive”.

Turning to `CC(C)OC(=O)C(C(=O)OC(C)C)=C1SC=CS1`, the Potency entry was “inactive”.

On to `O=P(O)(O)C(O)(Cc1cccnc1)P(=O)(O)O`, for which the Potency result is “inactive”.

As for `CC[C@H](C)C(=O)O[C@H]1C[C@@H](C)C=C2C=C[C@H](C)[C@H](CC[C@@H]3C[C@@H](O)CC(=O)O3)[C@H]21`, the Potency entry was “inactive”.

In the case of `O[C@@H](CNC[C@H](O)[C@H]1CCc2cc(F)ccc2O1)[C@@H]1CCc2cc(F)ccc2O1`, the Potency result was “inactive”.

On to `Cc1noc(NS(=O)(=O)c2ccc(N)cc2)c1C`, for which the Potency result was “inactive”.

Regarding `CC1=CC(=O)c2ccccc2C1=O`, the Potency entry was “inactive”.

With `COc1cnc(NS(=O)(=O)c2ccc(N)cc2)nc1`, the Potency result was “inactive”.

As to `O=c1oc2c(O)c(O)cc3c(=O)oc4c(O)c(O)cc1c4c23`, the Potency is 496 nM (active) and 1.92 µM (active).

For the molecule `CCOc1cc(N)c(Cl)cc1C(=O)NCC1CN(Cc2ccc(F)cc2)CCO1` (centres undefined), the Potency entry is “inactive”.

For `O=C(O)c1cc(=O)[nH]c(=O)[nH]1`, the Potency result is “inactive”.

As to `CCCc1cc(C(N)=S)ccn1`, the Potency result was “inactive”.

On to `CC(C)(Sc1cc(C(C)(C)C)c(O)c(C(C)(C)C)c1)Sc1cc(C(C)(C)C)c(O)c(C(C)(C)C)c1`, for which the Potency result was “inactive”.

Regarding `Cc1oc(=O)oc1CN1CCN(c2cc3c(cc2F)c(=O)c(C(=O)O)c2n3C(C)S2)CC1` (centres undefined), the Potency result was “inactive”.

For `Cc1cccc(Nc2ccncc2S(=O)(=O)NC(=O)NC(C)C)c1`, the Potency result was “inactive”.

For the molecule `COc1ccc2c(c1)c(CC(=O)OCC(=O)O)c(C)n2C(=O)c1ccc(Cl)cc1`, the Potency entry was “inactive”.

Turning to `CC(C)(C)NC(=O)[C@H]1CC[C@H]2[C@@H]3CC[C@H]4NC(=O)C=C[C@]4(C)[C@H]3CC[C@]12C`, the “activity change, negative = inhibition” value is 6.94%.

On to `COc1cc2ncnc(Nc3cccc(Cl)c3)c2cc1OC`, for which the Potency entry was “inactive”.

For `NS(=O)(=O)c1cc2c(cc1Cl)NC(C(Cl)Cl)NS2(=O)=O` (centres undefined), the Potency result is “inactive”.

As to `CO[C@@H]1[C@@H](OC(N)=O)[C@@H](O)[C@H](Oc2ccc3c(O)c(NC(=O)c4ccc(O)c(CC=C(C)C)c4)c(=O)oc3c2C)OC1(C)C`, the Potency entry is “inactive”.

Regarding `C[C@@H]1CN(c2c(F)c(N)c3c(=O)c(C(=O)O)cn(C4CC4)c3c2F)C[C@H](C)N1`, the Potency result was “inactive”.

Consider `CC(C)Cn1cnc2c(N)nc3ccccc3c21`, for which the Potency result was “inactive”.

Take `CN(Cc1cc(Br)cc(Br)c1N)C1CCCCC1`: the Potency result is “inactive”.

Consider `CCN[C@H]1C[C@H](C)S(=O)(=O)c2sc(S(N)(=O)=O)cc21`, for which the Potency entry was “inactive”.

As to `CN1CCN(c2c(F)cc3c(=O)c(C(=O)O)cn4c3c2OCN4C)CC1`, the Potency result was “inactive”.

For `CC(C)C1CCC(C(=O)N[C@H](Cc2ccccc2)C(=O)O)CC1` (some centres undefined), the Potency entry was “inactive”.

Regarding `CN(C)CCc1c[nH]c2ccc(CS(=O)(=O)N3CCCC3)cc12`, the Potency entry was “inactive”.

`Cc1c(-c2ccc(O)cc2)n(Cc2ccc(OCCN3CCCCCC3)cc2)c2ccc(O)cc12`: the Potency result is “inactive”.

As for `CN(C)CCc1c[nH]c2ccc(C[C@H]3COC(=O)N3)cc12`, the Potency entry is “inactive”.

The next experiment has as its system Zika virus NS2B-NS3 protease (unlinked complex). Nature of the experiment: Primary screen GU Rhodamine qHTS for Zika virus inhibitors: Unlinked NS2B-NS3 protease assay (AID 1347159). Note: nearly all actives have a fitted effect of over 60% in size. The conditions noted are these: Recombinant ZIKV NS2B-NS3 protease, Rhodamine110 substrate fluorescence; series mostly up to 107 µM; activity change, negative = inhibition: at the top concentration. The essentials: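 Noncovalent NS2B hydrophilic domain/NS3 protease complex (25 nM final) in 10 mM Tris-HCl pH 8.0, 0.01% Tween 20, preincubated 15 min with compounds (up to 114 microM), then 1.5 microM Rhodamine110 substrate. Fluorescence change over 15 min fitted to 4-parameter Hill.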
For `CCCCc1oc2ccc(NS(C)(=O)=O)cc2c1C(=O)c1ccc(OCCCN(CCCC)CCCC)cc1`, the “activity change, negative = inhibition” value is 134%.

`CC1(C)[C@H](C(=O)O)N2C(=O)C[C@H]2S1(=O)=O`: the “activity change, negative = inhibition” value was -4.28%.

Consider `Cc1onc(-c2ccccc2Cl)c1C(=O)N[C@@H]1C(=O)N2[C@@H]1SC(C)(C)[C@@H]2C(=O)O`, for which the Potency result is “inactive”.

Consider `Cc1nnc(C(=O)NC(C)(C)c2nc(C(=O)NCc3ccc(F)cc3)c(O)c(=O)n2C)o1`, for which the “activity change, negative = inhibition” value was 34.1%.

Turning to `CC[C@H](C)C(=O)O[C@H]1C[C@@H](C)C=C2C=C[C@H](C)[C@H](CC[C@@H]3C[C@@H](O)CC(=O)O3)[C@H]21`, the “activity change, negative = inhibition” value is 13.9% [at 57.1 µM].

Take `COc1cc2ncnc(Nc3cccc(Cl)c3)c2cc1OC`: the “activity change, negative = inhibition” value was 17.3%.

As for `NC1(c2ccc(-c3nc4ccn5c(=O)[nH]nc5c4cc3-c3ccccc3)cc2)CCC1`, the “activity change, negative = inhibition” value was 63.3%.

With `CN(C)CCc1c[nH]c2ccc(C[C@H]3COC(=O)N3)cc12`, the “activity change, negative = inhibition” value is 6.06%.
